Assay results published in ChEMBL document CHEMBL1157539, “Thousands of chemical starting points for antimalarial lead identification” (Nature, 2010).

How the values were obtained:
Type in all cases: functional
Plasmodium falciparum [1] = experiment: GSK_TCMDC: Inhibition of Plasmodium falciparum 3D7 in whole red blood cells, using parasite LDH activity as an index of growth. Test compounds present at 2uM
Plasmodium falciparum [2] = experiment: GSK_TCMDC: Inhibition of Plasmodium falciparum Dd2 in whole red blood cells, using parasite LDH activity as an index of growth. Test compounds present at 2uM
HepG2 = experiment: GSK_TCMDC: Percent inhibition of human HepG2 cell line. Test compounds present at 10uM.

| SMILES | Inhibition (Plasmodium falciparum [1]) | Inhibition (Plasmodium falciparum [2]) | Inhibition (HepG2) |
| --- | --- | --- | --- |
| CN1CCCN(c2ccnc3cc4c(cc23)N(C(=O)c2ccc(C(F)(F)F)cc2)CC4)CC1.Cl | 100% | 63% | 10% |
| COc1ccc(Cc2nc(/N=C(\N)Nc3ccccc3)ccc2OC)cc1 | 93% | 68% | 40% |
| O=C(Nc1ccc(-c2nc3ccccc3[nH]2)cc1)c1ccc(Cl)c([N+](=O)[O-])c1 | 99% | 4% | 6% |
| COc1cccc(NC(=O)NC2CCN(c3ccnc(Nc4ccc(F)cc4)n3)C2)c1 (stereo unspecified) | 100% | 71% | 9% |
| O=c1c2ccccc2[nH]c2cc(Cl)ccc12 | 95% | 86% | 24% |
| COc1ccc(Nc2ncc3c(-c4cccc(NC(=O)CC(C)C)c4)c[nH]c3n2)cc1OC | 100% | 71% | 37% |
| Cc1ccccc1C1CCN(C2CCC(NC(=O)/C=C/c3ccc(OC(F)(F)F)cc3)CC2)CC1 (stereo unspecified) | 100% | 67% | 96% |
| CCOCn1c(-c2ccccc2)cc2c3c(N)nc(N)nc3ccc21 | 91% | 66% | 62% |
| COc1ccc2ncc(F)c([C@H](O)CN3CCC(NCc4cc5c(cn4)OCCO5)CC3)c2c1.Cl | 100% | 97% | 5% |
| Nc1nccc2ccc(Oc3ccncc3)cc12 | 91% | 81% | 0% |
| COc1ccc(-c2csc3nc(C)nc(Cl)c23)cc1OC | 97% | 95% | 0% |
| Cc1cc(N2CCOCC2)nc(Nc2ccc(NC(=O)c3cccc4ccccc34)cc2)n1 | 95% | 11% | 44% |
| O=C(Nc1cccc(C(F)(F)F)c1)NC1CCN(c2ccnc3cc(Cl)ccc23)CC1.O=C(O)C(F)(F)F | 100% | 47% | 13% |
| O=C(NCc1cccc2ccccc12)[C@@H]1CCCN1C(=O)c1ccc(O)c(-c2ccc(Cl)c(Cl)c2)c1 | 98% | 71% | 0% |
| CCCCNCc1ccc(-c2nc(CN(CCCn3ccnc3)C(=O)C3COc4ccccc4O3)cs2)cc1.O=C(O)C(F)(F)F (stereo unspecified) | 93% | 8% | 6% |
| O=S(=O)(Nc1ccc(CCN2CCC(N3CCCCC3)CC2)cc1)c1ccccc1C(F)(F)F | 95% | 8% | 9% |
| C=CCNC(=O)C(C)c1ccc2cc(OC)ccc2c1 (stereo unspecified) | 92% | 90% | 4% |
| CCCCCCN1CCC(NCc2cccc(-n3ccnc3)c2)CC1.O=C(O)C(F)(F)F | 100% | 100% | 3% |
| O=C(N[C@@H](Cc1ccccc1)[C@H](O)CNC1CCCCC1)c1cc(C2CCCC2)cc(N2CCCC2=O)c1 | 100% | 98% | 17% |
| CC(C)[C@H]1CC[C@H](C)C[C@@H]1OC(=O)N[C@@H](Cc1ccc(O)cc1)C(=O)NC1CCN(Cc2ccc(OCCCN(C)C)cc2)C1 (stereo partly specified) | 99% | 64% | 27% |
| CN(C)CCCOc1ccc(-c2nc(-c3ccc4c(c3)CCC4=NO)c(-c3ccncc3)[nH]2)cc1.Cl | 96% | 63% | 68% |

| SMILES | Inhibition (Plasmodium falciparum [1]) | Inhibition (Plasmodium falciparum [2]) | Inhibition (HepG2) |
| --- | --- | --- | --- |
| CNC(=O)c1cc(NCCCNCc2ccc(Cl)c(C(F)(F)F)c2)nc2ccccc12.Cl | 91% | 7% | 25% |
| COCCN(C)CCCOc1cc2c(cc1OC)ncn2-c1cc(OCc2ccccc2C(F)(F)F)c(C(N)=O)s1.Cl | 98% | 49% | 24% |
| C=CCc1cc(Cc2cnc(N)nc2N)c2ccc(C)nc2c1O | 84% | 3% | 51% |
| COc1cc(Nc2nccc(N3CCC(NC(=O)c4cccc(NC(C)=O)c4)C3)n2)cc(OC)c1OC (stereo unspecified) | 98% | 68% | 9% |
| Cc1cc(N/N=C/c2ccccc2[N+](=O)[O-])c2ccc(F)cc2n1 | 100% | 100% | 32% |
| Cc1cc(F)ccc1Nc1nc(N(C)c2ccccc2)c2cccc(OCCO)c2n1 | 95% | 94% | 34% |
| N#Cc1ccccc1N1CCN(C2CCC(NC(=O)c3n[nH]c4cc(C(F)(F)F)ccc34)CC2)CC1 (stereo unspecified) | 84% | 34% | 15% |
| O=C(Nc1cccc(-c2cccc(CN3CCCC3)c2)c1)c1ccc(Cl)cc1.O=C(O)C(F)(F)F | 93% | 32% | 50% |
| C#CCNCc1ccc(-c2cccc(-c3nc4cccc(C)c4[nH]3)c2)cc1.O=C(O)C(F)(F)F | 100% | 32% | 0% |
| COc1cc(NCCCNCC2c3ccccc3Oc3ccccc32)nc2ccccc12.O=C(O)C(F)(F)F | 99% | 66% | 99% |
| CC12CCC(C(=O)N(CC(O)Cn3c4ccc(Cl)cc4c4cc(Cl)ccc43)C1=O)C2(C)C (stereo unspecified) | 100% | 99% | 0% |
| CS(=O)(=O)Cc1ccc(Nc2nccc(-c3c(-c4cccc(C(=O)Nc5c(F)cccc5F)c4)nn4ccccc34)n2)cc1 | 96% | 92% | 85% |
| Cc1cccc2nc(-c3ccc(-c4ccc(CNC(C)C)cc4)cc3)[nH]c12.O=C(O)C(F)(F)F | 99% | 62% | 12% |
| CC(C)=CCc1c(-c2ccc(O)cc2O)oc2c3c(cc(O)c2c1=O)OC(C)(C)C=C3 [MORUSIN] | 89% | 8% | 1% |
| CC(=O)Nc1cccc(-c2cn(-c3ccc(OCc4cccc(F)c4)c(Cl)c3)c3ncncc23)c1 | 100% | 66% | 7% |
| CCOc1cc2ccccc2cc1CNCCCCCCNCc1cc2ccccc2cc1OCC.CS(=O)(=O)O | 100% | 76% | 99% |
| CN1CCN(CC(=O)Nc2cccc(-c3ccc(-c4nc5cc(F)ccc5[nH]4)s3)c2)CC1 | 100% | 94% | 71% |
| CC(C)C[C@H](NC(=O)c1ccc(OCCN2CCOCC2)cc1)C(=O)N[C@H](/C=N/N1CCN(C)C1=O)CCc1ccccc1 | 90% | 65% | 3% |
| O=C(CC(=O)C(F)(F)F)c1ccc2c(c1)OCO2 | 96% | 0% | 44% |
| COc1ccc(Nc2cc(C)nc(Nc3ccc(NC(C)=O)cc3)n2)cc1 | 98% | 31% | 16% |
| CCCCCCN(C(=O)OCc1ccccc1)C1CCN(C(=O)OC(C)(C)C)CC1C(=O)OCC (stereo unspecified) | 96% | 96% | 9% |

| SMILES | Inhibition (Plasmodium falciparum [1]) | Inhibition (Plasmodium falciparum [2]) | Inhibition (HepG2) |
| --- | --- | --- | --- |
| O=C(/C=C/c1ccc(-c2nc3ccc(Cl)cc3[nH]2)cc1)NCc1cccc(F)c1 | 99% | 68% | 1% |
| Br.COc1cc(CCCON2C(=N)N=C(N)NC2(C)C)cc(OC)c1OC | 98% | 94% | 68% |
| COc1ccc2nccc([C@@H](O)CN3CCC(NCCOc4cccc(C(F)(F)F)c4)CC3)c2c1.O=C(O)C(=O)O | 100% | 74% | 16% |
| Cc1ccc(Oc2cnn(C)c(=O)c2Nc2cccc(C(=O)NCCc3ccccn3)c2)c(C)c1 | 94% | 94% | 0% |
| O=C(NCCN1CCCc2ccccc21)C1CCN(c2nc(-c3ccc(Cl)cc3)no2)CC1 | 86% | 62% | 11% |
| CCCC(C)NC(=O)[C@H](Cc1ccccc1)NC(=O)c1ccc(O)c(-c2ccc(OC)cc2)c1 (stereo partly specified) | 85% | 1% | 12% |
| CCc1nc2nc(C)cc(Nc3cc(C)cc(C)c3)n2n1 | 96% | 96% | 21% |
| CCNC(=O)c1ccc2c(c1)c(C)c(C)n2Cc1ccc(F)cc1 | 93% | 91% | 25% |
| CN1CCN(CCCN(Cc2cccc(-c3cccc(CNC4CCCC4)c3)c2)C(=O)/C=C/c2ccccc2)CC1.O=C(O)C(F)(F)F | 100% | 99% | 84% |
| Cc1ccc(NC(=O)Nc2ccc(S(=O)(=O)c3ccc(NC(=O)Nc4ccc(C)c(Cl)c4)cc3)cc2)cc1Cl | 99% | 42% | 49% |
| Br.c1cc(C2=NC3CCCCC3N2)ccc1OCCCOc1ccc(C2=NC3CCCCC3N2)cc1 (stereo unspecified) | 99% | 64% | 0% |
| O=C(O)C(F)(F)F.O=S(=O)(NCCN1CCCC1)c1cccc(-c2cccc(CNCCc3cccs3)c2)c1 | 100% | 45% | 30% |
| Cc1ccccc1C1CCN(C2CCC(NC(=O)C3=Cc4cc(Cl)ccc4OC3)CC2)CC1 (stereo unspecified) | 100% | 99% | 51% |
| CCc1c(C(=O)NC2CCC(N3CCC(c4ccccc4C)CC3)CC2)[nH]c2ccc(Br)cc12 (stereo unspecified) | 100% | 99% | 81% |
| CCOC(=O)N1CCN(C(=O)Nc2ccc(Cl)cc2)CC1 | 92% | 0% | 4% |
| O=C1CCCC1Sc1nc2ccccc2c(=O)n1-c1ccc(Cl)c(Cl)c1 (stereo unspecified) | 97% | 42% | 10% |
| O=C(NCCCCN1CCC(c2c[nH]c3ccccc23)CC1)c1sc(-c2ccc(C(F)(F)F)cc2)nc1CO | 94% | 3% | 34% |
| Cc1c(S(=O)(=O)Nc2ccc3nccc(N4CCN[C@H](C)C4)c3c2)sc2ccc(Cl)cc12.Cl | 96% | 0% | 16% |
| Cc1cc(N[C@@H](CC(C)C)C(=O)NCc2cccc(F)c2)nc(NCCc2ccccc2)n1.O=C(O)C(F)(F)F | 88% | 33% | 6% |
| NS(=O)(=O)c1ccc(CNc2ccc3ncc(-c4ccc(Cl)cc4)n3n2)cc1 | 96% | 99% | 26% |
